Source: PubChem BioAssay (NCI)
This is part of a sample that, as a whole, favours compounds with a hit. Of some 83,000 tested, about 20% had one in any assay.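 Negative percent growth values reflect cell death: -40 means 40% of the cells present at the start died, and -100 means all died.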 Values without a mark were called inactive. Activity calls are given as the source filed them. The calls were made as follows: active = growth percent below 10; inactive = the rest.

Assays:
Assay in all cases: NCI-60 one-dose screen, 48 h (100 = growth as untreated, 0 = no growth, -100 = all killed)
Conditions in all cases: 10 µM unless noted
HCT-15 colon = tested on: HCT-15 colon
HT29 colon = tested on: HT29 colon
SNB-19 CNS = tested on: SNB-19 CNS
U251 CNS = tested on: U251 CNS
PC-3 prostate = tested on: PC-3 prostate
SK-MEL-5 melanoma = tested on: SK-MEL-5 melanoma
UACC-62 melanoma = tested on: UACC-62 melanoma
LOX IMVI melanoma = tested on: LOX IMVI melanoma
SK-MEL-28 melanoma = tested on: SK-MEL-28 melanoma
SNB-75 CNS = tested on: SNB-75 CNS

C[C@]12CC[C@H]3[C@@H](CC[C@]4(O)C[C@@H](O[C@@H]5O[C@H](CO)[C@@H](O[C@@H]6OC[C@@H](O)[C@H](O)[C@H]6O)[C@H](O)[C@H]5O)CC[C@]34C=O)[C@@]1(O)CC[C@@H]2C1=CC(=O)OC1
growth (HCT-15 colon): -9.5% (active)
growth (HT29 colon): 3.12% (active)
growth (SNB-19 CNS): 26%
growth (U251 CNS): 4.09% (active)
growth (PC-3 prostate): 4.54% (active)
growth (SK-MEL-5 melanoma): -14.1% (active)
growth (UACC-62 melanoma): 1.05% (active)
growth (LOX IMVI melanoma): -37.3% (active)
growth (SK-MEL-28 melanoma): 41.6%

COc1cc([N+](=O)[O-])c2nc(C)ccc2c1[N+](=O)[O-]
growth (HCT-15 colon): 92.9%
growth (SNB-75 CNS): 109%
growth (SNB-19 CNS): 95.2%
growth (U251 CNS): 90%
growth (PC-3 prostate): 93.9%
growth (SK-MEL-5 melanoma): 93.6%
growth (UACC-62 melanoma): 86.7%
growth (LOX IMVI melanoma): 71.5%
growth (SK-MEL-28 melanoma): 103%

CCN(CC)c1ccc2c(c1)OC(N)=C(C#N)C2c1cc(OC)c2c(c1)OCO2 (configuration not stated)
growth (HCT-15 colon): 16.1%
growth (HT29 colon): -9.44% (active)
growth (SNB-19 CNS): 40.1%
growth (U251 CNS): 12.5%
growth (PC-3 prostate): 30.9%
growth (SK-MEL-5 melanoma): -29.6% (active)
growth (UACC-62 melanoma): 31.8%
growth (LOX IMVI melanoma): 23.2%
growth (SK-MEL-28 melanoma): 72.2%

COc1cccc2c1c(C(=O)C(=O)Nc1cc(C)no1)cn2Cc1ccc(F)cc1
growth (HCT-15 colon): 29.5%
growth (HT29 colon): 24.8%
growth (SNB-19 CNS): 66%
growth (U251 CNS): 51.7%
growth (PC-3 prostate): 62.5%
growth (SK-MEL-5 melanoma): 36.3%
growth (UACC-62 melanoma): 38.7%
growth (LOX IMVI melanoma): 56.1%
growth (SK-MEL-28 melanoma): 68.3%

CCC(=O)Nc1ccc(Cl)c(Cl)c1
growth (HCT-15 colon): 101%
growth (HT29 colon): 91.3%
growth (SNB-19 CNS): 107%
growth (U251 CNS): 95.7%
growth (PC-3 prostate): 88.9%
growth (UACC-62 melanoma): 96.6%
growth (LOX IMVI melanoma): 98.3%
growth (SK-MEL-28 melanoma): 102%

CCN(CCO)C(Cc1ccccc1)c1ccccc1 (configuration not stated)
growth (HT29 colon): 98.5%
growth (SNB-75 CNS): 99.8%
growth (SNB-19 CNS): 119%
growth (U251 CNS): 115%
growth (PC-3 prostate): 94.9%
growth (SK-MEL-5 melanoma): 104%
growth (UACC-62 melanoma): 107%
growth (LOX IMVI melanoma): 92.6%
growth (SK-MEL-28 melanoma): 101%

CCNc1nc(Cl)nc(NCC)n1
growth (HT29 colon): 107%
growth (SNB-75 CNS): 93.6%
growth (SNB-19 CNS): 93%
growth (U251 CNS): 104%
growth (PC-3 prostate): 89.9%
growth (SK-MEL-5 melanoma): 98.2%
growth (UACC-62 melanoma): 102%
growth (LOX IMVI melanoma): 97.9%
growth (SK-MEL-28 melanoma): 115%

CC(=O)c1ccc(C(=O)NCC2CCC3(CC2)OOC2(CCCCC2)OO3)cc1
growth (HT29 colon): 83.4%
growth (SNB-75 CNS): 99.8%
growth (SNB-19 CNS): 96.9%
growth (U251 CNS): 64.4%
growth (PC-3 prostate): 71%
growth (UACC-62 melanoma): 80.9%
growth (LOX IMVI melanoma): 35.3%
growth (SK-MEL-28 melanoma): 95.5%

COc1ccc(C(=O)c2sc3nc4c(cc3c2N)N2CCC4CC2)cc1OC
growth (HT29 colon): 105%
growth (SNB-75 CNS): 83.9%
growth (SNB-19 CNS): 108%
growth (U251 CNS): 84.9%
growth (SK-MEL-5 melanoma): 48.2%
growth (UACC-62 melanoma): 89.9%
growth (LOX IMVI melanoma): 85.4%
growth (SK-MEL-28 melanoma): 96.1%

CCOC(=O)[C@@H](C)C[C@H](Cc1ccccc1)NC(=O)c1csc([C@@H](C[C@H](C(C)C)N(C)C(=O)[C@H](CCC(C)C)NC(=O)[C@H]2CCCCN2C)OC(C)=O)n1
growth (HT29 colon): -14.9% (active)
growth (SNB-75 CNS): 37.6%
growth (SNB-19 CNS): 39.9%
growth (U251 CNS): 2.75% (active)
growth (PC-3 prostate): 13.7%
growth (SK-MEL-5 melanoma): -25.5% (active)
growth (UACC-62 melanoma): 40.7%
growth (LOX IMVI melanoma): 15.2%
growth (SK-MEL-28 melanoma): 64.8%

O=C1C=C(N2C3C4CCC(C4)C32)C(=O)C=C1c1ccccc1 (configuration not stated)
growth (HT29 colon): 108%
growth (SNB-75 CNS): 65.4%
growth (SNB-19 CNS): 91.4%
growth (PC-3 prostate): 81.7%
growth (SK-MEL-5 melanoma): 95.9%
growth (UACC-62 melanoma): 80.6%
growth (LOX IMVI melanoma): 89.9%
growth (SK-MEL-28 melanoma): 91.7%

O=C1OCCC1Br (configuration not stated)
growth (HT29 colon): 97.3%
growth (SNB-75 CNS): 89.9%
growth (SNB-19 CNS): 104%
growth (PC-3 prostate): 99.5%
growth (UACC-62 melanoma): 103%
growth (LOX IMVI melanoma): 97.4%
growth (SK-MEL-28 melanoma): 99.5%

C/C(=C\c1cc(C(F)(F)F)nn1CCNC(=O)OC(C)(C)C)[C@@H]1C[C@@H]2O[C@]2(C)CCC[C@H](C)[C@H](O)[C@@H](C)C(=O)C(C)(C)[C@@H](O)CC(=O)O1
growth (HT29 colon): 23.6%
growth (SNB-75 CNS): 37.2%
growth (SNB-19 CNS): 65.4%
growth (U251 CNS): 61.4%
growth (PC-3 prostate): 32%
growth (UACC-62 melanoma): 40.7%
growth (LOX IMVI melanoma): 55.9%
growth (SK-MEL-28 melanoma): 79.2%

COC(=O)[C@H](Cc1ccccc1)NNC(=O)c1csc([C@@H](C[C@H](C(C)C)N(C)C(=O)[C@@H](NC(=O)[C@H]2CCCCN2C)C2CC2)OC(C)=O)n1
growth (HT29 colon): 4.57% (active)
growth (SNB-75 CNS): 49.2%
growth (SNB-19 CNS): 65.2%
growth (U251 CNS): 4.68% (active)
growth (PC-3 prostate): 13.9%
growth (SK-MEL-5 melanoma): -42.3% (active)
growth (UACC-62 melanoma): 33.7%
growth (LOX IMVI melanoma): 13.6%
growth (SK-MEL-28 melanoma): 48.3%

CCN(CC)CCOC(=O)C(OC(C)C)(c1ccccc1)c1ccccc1
growth (HT29 colon): 79.7%
growth (SNB-75 CNS): 88.3%
growth (SNB-19 CNS): 96.2%
growth (U251 CNS): 101%
growth (PC-3 prostate): 83.7%
growth (UACC-62 melanoma): 103%
growth (LOX IMVI melanoma): 96.7%
growth (SK-MEL-28 melanoma): 99.6%

C/C=C(\C)C(=O)O[C@@H]1C(O)[C@H]2OC(COC(=O)CCC(=O)CCCCCC[C@H](CCCCC)O[C@@H]3OC(C)[C@H](OC(C)=O)C(O)[C@H]3O2)[C@H]1OC(=O)/C=C/c1ccccc1 (some centres not stated)
growth (HT29 colon): 5.27% (active)
growth (SNB-75 CNS): 1.65% (active)
growth (SNB-19 CNS): 34.7%
growth (U251 CNS): 8.26% (active)
growth (PC-3 prostate): 21.3%
growth (SK-MEL-5 melanoma): -79.1% (active)
growth (UACC-62 melanoma): -46.8% (active)
growth (LOX IMVI melanoma): -49.9% (active)
growth (SK-MEL-28 melanoma): 18.5%

N/C(=N/N=C/c1ccncc1)N[N+](=O)[O-]
growth (HT29 colon): 101%
growth (SNB-19 CNS): 104%
growth (U251 CNS): 97.4%
growth (PC-3 prostate): 97.9%
growth (SK-MEL-5 melanoma): 103%
growth (UACC-62 melanoma): 97.3%
growth (LOX IMVI melanoma): 95.5%
growth (SK-MEL-28 melanoma): 110%

COC(=O)[C@@H](C)C[C@H](Cc1ccccc1)NC(=O)c1cccc([C@@H](C[C@H](C(C)C)N(C)C(=O)[C@@H](NC(=O)[C@H]2CCCCN2C)C(C)C)OC(C)=O)n1
growth (HT29 colon): 6.05% (active)
growth (SNB-75 CNS): 26.5%
growth (SNB-19 CNS): 18.5%
growth (U251 CNS): 14.6%
growth (PC-3 prostate): 28.7%
growth (SK-MEL-5 melanoma): -50.6% (active)
growth (UACC-62 melanoma): 29.1%
growth (SK-MEL-28 melanoma): 67.2%

COc1ccc(/C(C)=C(\c2ccc(OCCN3CCOCC3)cc2)c2ccc(OC(=O)Cc3ccccc3)cc2)cc1
growth (HT29 colon): 92.4%
growth (SNB-75 CNS): 121%
growth (SNB-19 CNS): 111%
growth (U251 CNS): 102%
growth (PC-3 prostate): 94.5%
growth (SK-MEL-5 melanoma): 106%
growth (UACC-62 melanoma): 106%
growth (LOX IMVI melanoma): 103%
growth (SK-MEL-28 melanoma): 108%

Cn1cc(-c2csc(-c3cn(CCCCN4CCCCC4)c4ccc(F)cc34)n2)c2cccnc21
growth (HT29 colon): -73.5% (active)
growth (SNB-75 CNS): 68.8%
growth (SNB-19 CNS): 87.1%
growth (PC-3 prostate): 68.4%
growth (SK-MEL-5 melanoma): -100% (active)
growth (LOX IMVI melanoma): 75.9%
growth (SK-MEL-28 melanoma): -78.2% (active)

COc1cccc2c1c(C(=O)c1ccco1)cn2Cc1ccc(F)cc1
growth (HT29 colon): 118%
growth (SNB-75 CNS): 121%
growth (SNB-19 CNS): 119%
growth (U251 CNS): 112%
growth (PC-3 prostate): 105%
growth (SK-MEL-5 melanoma): 96.3%
growth (UACC-62 melanoma): 78.3%
growth (LOX IMVI melanoma): 109%
growth (SK-MEL-28 melanoma): 123%
